What all share (experiment): DAPPL (digital affinity profiling via proximity ligation, sequencing); 10 mM Tris-HCl pH 7.5, 50 mM NaCl, 1 mM DTT, 4% glycerol, room temperature, 30 min; GST-TFs on glutathione beads, 16-mer random dsDNA library, 0.1% formaldehyde crosslink after washing; high values mean tight binding
The target of one test is T1, ERG (Homo sapiens, UniProt P11308 1-479).
T1 sequence: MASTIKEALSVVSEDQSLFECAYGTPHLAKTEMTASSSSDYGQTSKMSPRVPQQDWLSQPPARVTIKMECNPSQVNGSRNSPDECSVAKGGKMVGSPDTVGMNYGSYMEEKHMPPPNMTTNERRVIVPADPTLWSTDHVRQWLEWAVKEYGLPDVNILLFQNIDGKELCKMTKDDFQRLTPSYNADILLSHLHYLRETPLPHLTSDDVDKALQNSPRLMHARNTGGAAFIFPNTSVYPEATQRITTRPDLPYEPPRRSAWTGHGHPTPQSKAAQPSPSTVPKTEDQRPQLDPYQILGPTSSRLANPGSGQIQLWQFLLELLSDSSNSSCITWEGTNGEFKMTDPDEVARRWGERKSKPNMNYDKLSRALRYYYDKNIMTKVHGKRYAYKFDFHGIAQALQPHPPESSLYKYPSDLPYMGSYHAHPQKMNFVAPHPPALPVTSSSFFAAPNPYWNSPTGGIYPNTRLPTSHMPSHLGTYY
The following applies: protein: recombinant; tags: N-terminal GST; dsDNA, one strand shown. Put shortly:
(§1)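 Human transcription factors were made in yeast as GST fusions, captured on glutathione beads and barcoded with DNA. With a tag-only sample included, the pool was incubated with 200 nmole of a random double-stranded 16-mer DNA library in Tris/NaCl/DTT/glycerol buffer at room temperature for 30 min, then crosslinked with 0.1% formaldehyde after washing, ligated by proximity, amplified and sequenced. For binding signal, each hexamer's read frequency for a factor is divided by its frequency for the tag-only sample.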

A further test concerns the target ELF1 (Homo sapiens, UniProt P32519 1-619). The note with it: protein: recombinant; tags: N-terminal GST; dsDNA, one strand shown. A digest of the protocol:
as §1

Another test addresses T2, ETS2 (Homo sapiens, UniProt P15036 1-469).
T2 sequence: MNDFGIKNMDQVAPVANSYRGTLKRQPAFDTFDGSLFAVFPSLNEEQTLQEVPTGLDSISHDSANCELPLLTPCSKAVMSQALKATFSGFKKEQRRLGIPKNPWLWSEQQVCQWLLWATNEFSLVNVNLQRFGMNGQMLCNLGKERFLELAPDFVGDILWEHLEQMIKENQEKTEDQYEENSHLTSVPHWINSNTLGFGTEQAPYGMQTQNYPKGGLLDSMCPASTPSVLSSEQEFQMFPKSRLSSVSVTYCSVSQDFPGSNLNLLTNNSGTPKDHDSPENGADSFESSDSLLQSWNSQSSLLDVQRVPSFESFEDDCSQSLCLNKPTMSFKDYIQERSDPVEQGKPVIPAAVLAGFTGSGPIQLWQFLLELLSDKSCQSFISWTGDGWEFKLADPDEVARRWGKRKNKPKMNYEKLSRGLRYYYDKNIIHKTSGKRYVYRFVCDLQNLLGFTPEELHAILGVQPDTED
The following applies: protein: recombinant; tags: N-terminal GST; dsDNA, one strand shown. A digest of the protocol:
as §1

The target in the next test is SPIB (Homo sapiens, UniProt Q01892 1-262). The note with it: protein: recombinant; tags: N-terminal GST; dsDNA, one strand shown. A digest of the protocol: as §1
Another test deals with T3, ERF (Homo sapiens, UniProt P50548 1-548).
T3 sequence: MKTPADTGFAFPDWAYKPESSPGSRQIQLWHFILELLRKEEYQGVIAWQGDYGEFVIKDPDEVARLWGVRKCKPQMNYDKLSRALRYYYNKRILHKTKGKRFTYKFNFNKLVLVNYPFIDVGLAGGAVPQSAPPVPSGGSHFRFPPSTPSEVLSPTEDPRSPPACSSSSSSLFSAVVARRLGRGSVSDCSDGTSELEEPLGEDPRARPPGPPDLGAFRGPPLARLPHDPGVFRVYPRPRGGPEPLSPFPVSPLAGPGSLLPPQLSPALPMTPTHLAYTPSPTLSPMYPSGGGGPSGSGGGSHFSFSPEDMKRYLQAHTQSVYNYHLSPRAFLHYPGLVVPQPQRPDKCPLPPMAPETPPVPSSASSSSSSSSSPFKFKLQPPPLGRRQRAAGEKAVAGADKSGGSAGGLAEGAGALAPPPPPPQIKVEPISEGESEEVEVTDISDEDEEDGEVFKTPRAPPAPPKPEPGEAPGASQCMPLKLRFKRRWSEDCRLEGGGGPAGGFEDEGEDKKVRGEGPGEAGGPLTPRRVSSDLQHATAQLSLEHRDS
The following applies: protein: recombinant; tags: N-terminal GST; dsDNA, one strand shown. A digest of the protocol:
as §1

A further test deals with HSF1 (Homo sapiens, UniProt Q00613 1-529). The following applies: protein: recombinant; tags: N-terminal GST; chain copies: 3; dsDNA, one strand shown. Put shortly: as §1
The next test has as its target CRX (Homo sapiens, UniProt O43186 1-299). The note with it: protein: recombinant; tags: N-terminal GST; dsDNA, one strand shown. A digest of the protocol:
as §1

In another test the target is T4, ETV3L (Homo sapiens, UniProt Q6ZN32 1-361).
T4 sequence: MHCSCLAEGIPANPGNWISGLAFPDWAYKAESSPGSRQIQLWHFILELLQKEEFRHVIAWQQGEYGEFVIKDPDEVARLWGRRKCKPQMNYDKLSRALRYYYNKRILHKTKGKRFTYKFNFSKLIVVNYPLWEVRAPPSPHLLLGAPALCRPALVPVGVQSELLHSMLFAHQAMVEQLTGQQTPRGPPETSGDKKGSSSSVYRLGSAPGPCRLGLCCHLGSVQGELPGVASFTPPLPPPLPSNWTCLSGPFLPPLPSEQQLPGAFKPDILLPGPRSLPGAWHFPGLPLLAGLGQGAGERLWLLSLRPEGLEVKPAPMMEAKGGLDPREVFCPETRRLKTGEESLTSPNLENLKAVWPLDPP
The following applies: protein: recombinant; tags: N-terminal GST; dsDNA, one strand shown. Put shortly:
as §1

A further test addresses T5, SPDEF (Homo sapiens, UniProt O95238 1-335).
T5 sequence: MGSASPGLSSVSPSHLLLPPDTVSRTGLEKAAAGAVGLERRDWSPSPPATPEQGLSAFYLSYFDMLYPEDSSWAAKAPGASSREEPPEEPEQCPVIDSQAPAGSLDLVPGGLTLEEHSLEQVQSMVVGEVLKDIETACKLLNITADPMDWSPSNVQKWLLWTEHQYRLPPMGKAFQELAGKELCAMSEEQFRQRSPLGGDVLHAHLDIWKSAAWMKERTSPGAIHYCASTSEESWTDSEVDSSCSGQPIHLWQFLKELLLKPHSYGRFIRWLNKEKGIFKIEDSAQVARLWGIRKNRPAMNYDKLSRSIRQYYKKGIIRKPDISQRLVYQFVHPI
The note with it: protein: recombinant; tags: N-terminal GST; dsDNA, one strand shown. Put shortly: as §1

In the next test the target is T6, ETV7 (Homo sapiens, UniProt Q9Y603 1-341).
T6 sequence: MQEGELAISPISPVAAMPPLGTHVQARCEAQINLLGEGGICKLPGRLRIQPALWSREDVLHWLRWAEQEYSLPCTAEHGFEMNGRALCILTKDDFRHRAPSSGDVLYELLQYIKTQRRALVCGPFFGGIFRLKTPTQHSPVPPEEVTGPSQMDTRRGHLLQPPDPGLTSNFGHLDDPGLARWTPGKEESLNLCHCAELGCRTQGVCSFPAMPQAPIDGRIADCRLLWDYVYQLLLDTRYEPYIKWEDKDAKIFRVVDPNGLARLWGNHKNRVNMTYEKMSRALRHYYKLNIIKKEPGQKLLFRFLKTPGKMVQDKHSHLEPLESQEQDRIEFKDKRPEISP
The following applies: protein: recombinant; tags: N-terminal GST; dsDNA, one strand shown. Put shortly: as §1

The next test deals with T7, EHF (Homo sapiens, UniProt Q9NZC4 1-300).
T7 sequence: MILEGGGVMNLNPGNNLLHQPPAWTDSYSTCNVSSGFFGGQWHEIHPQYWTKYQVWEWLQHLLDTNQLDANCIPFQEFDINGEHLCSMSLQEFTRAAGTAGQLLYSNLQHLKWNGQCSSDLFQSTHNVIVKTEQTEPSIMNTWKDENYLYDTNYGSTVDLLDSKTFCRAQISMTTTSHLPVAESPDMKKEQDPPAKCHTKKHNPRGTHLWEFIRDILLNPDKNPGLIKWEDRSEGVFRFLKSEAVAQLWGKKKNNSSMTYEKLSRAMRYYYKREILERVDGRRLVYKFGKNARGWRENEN
The following applies: protein: recombinant; tags: N-terminal GST; dsDNA, one strand shown. A digest of the protocol:
as §1

Sequence of HSF1 (Q00613 whole entry): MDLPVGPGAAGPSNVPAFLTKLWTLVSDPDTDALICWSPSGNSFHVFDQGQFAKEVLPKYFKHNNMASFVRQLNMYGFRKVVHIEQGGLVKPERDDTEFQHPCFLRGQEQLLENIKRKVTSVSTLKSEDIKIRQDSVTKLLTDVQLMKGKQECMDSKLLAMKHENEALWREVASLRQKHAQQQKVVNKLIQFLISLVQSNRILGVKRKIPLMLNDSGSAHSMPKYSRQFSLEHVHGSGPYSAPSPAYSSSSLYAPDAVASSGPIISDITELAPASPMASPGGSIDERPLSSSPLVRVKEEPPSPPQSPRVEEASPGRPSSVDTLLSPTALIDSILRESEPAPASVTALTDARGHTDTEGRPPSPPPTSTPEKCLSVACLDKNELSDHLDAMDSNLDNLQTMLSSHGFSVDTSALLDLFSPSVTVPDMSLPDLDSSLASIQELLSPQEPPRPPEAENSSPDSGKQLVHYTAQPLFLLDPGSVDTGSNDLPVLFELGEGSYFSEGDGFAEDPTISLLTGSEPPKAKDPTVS
Sequence of CRX (O43186 whole entry): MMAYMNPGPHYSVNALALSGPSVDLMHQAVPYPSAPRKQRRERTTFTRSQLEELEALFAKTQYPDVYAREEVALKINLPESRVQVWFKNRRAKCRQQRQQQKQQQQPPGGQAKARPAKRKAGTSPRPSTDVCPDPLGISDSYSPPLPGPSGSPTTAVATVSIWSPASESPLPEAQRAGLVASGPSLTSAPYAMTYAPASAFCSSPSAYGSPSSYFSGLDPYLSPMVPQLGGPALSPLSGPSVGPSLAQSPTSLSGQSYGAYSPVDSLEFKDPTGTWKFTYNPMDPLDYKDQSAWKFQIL
Sequence of SPIB (Q01892 whole entry): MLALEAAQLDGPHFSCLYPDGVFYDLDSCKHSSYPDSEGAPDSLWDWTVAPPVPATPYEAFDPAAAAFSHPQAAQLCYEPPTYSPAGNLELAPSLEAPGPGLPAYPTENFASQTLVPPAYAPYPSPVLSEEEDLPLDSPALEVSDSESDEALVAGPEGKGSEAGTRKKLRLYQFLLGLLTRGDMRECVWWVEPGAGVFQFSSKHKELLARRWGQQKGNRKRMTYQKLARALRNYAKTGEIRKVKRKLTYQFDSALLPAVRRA
Sequence of ELF1 (P32519 whole entry): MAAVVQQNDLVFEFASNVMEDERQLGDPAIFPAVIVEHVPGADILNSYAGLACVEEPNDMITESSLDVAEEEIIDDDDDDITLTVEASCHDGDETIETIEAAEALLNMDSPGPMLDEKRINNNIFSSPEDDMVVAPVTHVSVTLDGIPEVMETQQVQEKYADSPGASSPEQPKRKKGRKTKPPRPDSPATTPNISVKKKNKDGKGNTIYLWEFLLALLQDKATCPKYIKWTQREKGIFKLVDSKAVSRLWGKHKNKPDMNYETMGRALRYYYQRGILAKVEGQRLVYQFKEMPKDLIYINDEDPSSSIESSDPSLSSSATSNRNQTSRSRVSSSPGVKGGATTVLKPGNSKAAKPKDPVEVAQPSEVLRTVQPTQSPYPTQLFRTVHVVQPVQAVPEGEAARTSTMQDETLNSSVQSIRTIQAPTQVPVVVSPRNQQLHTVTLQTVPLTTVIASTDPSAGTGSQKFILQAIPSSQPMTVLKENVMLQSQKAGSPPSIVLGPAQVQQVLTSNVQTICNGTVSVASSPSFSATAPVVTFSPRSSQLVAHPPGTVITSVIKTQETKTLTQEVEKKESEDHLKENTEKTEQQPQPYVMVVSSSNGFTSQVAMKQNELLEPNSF

Regarding TTCAGA, the binding signal with ERG was 1.02 fold enrichment (6-mer frequency, TF over GST control).

On to GGCTTT, for which the binding signal with ELF1 is 1.04 fold enrichment (6-mer frequency, TF over GST control); in the test with ETS2, 1.03 fold enrichment (6-mer frequency, TF over GST control).

For the sequence GAATGG, the binding signal with SPIB was 1.06 fold enrichment (6-mer frequency, TF over GST control).

TTTAGA: the binding signal with ERF is 1.08 fold enrichment (6-mer frequency, TF over GST control).

As to GGATTC, the binding signal is 1.13 fold enrichment (6-mer frequency, TF over GST control) with HSF1; 1.15 fold enrichment (6-mer frequency, TF over GST control) with CRX; 1.02 fold enrichment (6-mer frequency, TF over GST control) with ETV3L; 1.07 fold enrichment (6-mer frequency, TF over GST control) with SPDEF.

On to GAAAGT, for which the binding signal is 1.26 fold enrichment (6-mer frequency, TF over GST control) with HSF1 and 1 fold enrichment (6-mer frequency, TF over GST control) in the test with ETV7.

As to GGATCA, the binding signal is 1.1 fold enrichment (6-mer frequency, TF over GST control) in the test with HSF1 and 1.53 fold enrichment (6-mer frequency, TF over GST control) with CRX.

With ATTAGA, the binding signal with HSF1 was 1.45 fold enrichment (6-mer frequency, TF over GST control); with CRX, 1.95 fold enrichment (6-mer frequency, TF over GST control).

On to CAGAAA, for which the binding signal with HSF1 was 1.99 fold enrichment (6-mer frequency, TF over GST control); with CRX it was 1.07 fold enrichment (6-mer frequency, TF over GST control); in the test with ETV7, 1.02 fold enrichment (6-mer frequency, TF over GST control).

For AGCGAA, the binding signal with EHF was 1.06 fold enrichment (6-mer frequency, TF over GST control); with HSF1, 1.02 fold enrichment (6-mer frequency, TF over GST control).

For the origin of these results see article PMC7862700, “An all-to-all approach to the identification of sequence-specific readers for epigenetic DNA modifications on cytosine”.
